The structures appear in SMILES notation. Active and inactive are the calls of the source.

Experimental findings from PubChem BioAssay are described below.

Assay [1] can be described thus: optical density shifts of acrAB sulA E. coli – strain DRC41, OD650, 48 h, E. coli filamentation inducer project, primary screen (AID 1152).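 Note: E. coli MC1000 strain DRC41 lacking acrAB efflux pump and sulA.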 The following applies: higher = more signal, called active from +8 up or from −8 down.
Assay [2] can be described thus: probe aLefty1 binding on compound microarray – biochemical, small-molecule microarray, 635/667 nm fluorescence, primary screen (AID 1153).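 Note: score merges spot fluorescence with signal-to-noise ratio from the scanned slide images.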 The following applies: higher = more signal.
A short description of assay [3]: plasmodial surface anion channel blockers, osmotic lysis – cell-based, P. falciparum Indochina, OD700, 1 h, primary screen (AID 1154). The following applies: P. falciparum Indochina infected RBC osmotic lysis, higher = more signal, called active from +8 up or from −8 down.
Assay [4] can be described thus: plasmodial surface anion channel blockers, osmotic lysis – cell-based, P. falciparum Indochina, OD700, 2 h, primary screen (AID 1155).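 Note: lysis reports solute entry through the parasite surface anion channel PSAC.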 The settings on record: P. falciparum Indochina infected erythrocytes, higher = more signal, called active from +8 up or from −8 down.
The nature of assay [5]: changes in parasitized red cell lysis, either direction – P. falciparum Indochina, OD700, 3 h, PSAC antagonist project, primary screen (AID 1156). The following applies: P. falciparum-infected erythrocytes, osmotic lysis, higher = more signal, called active from +8 up or from −8 down.
Assay [6] is described as follows: plasmodial surface anion channel blockers, osmotic lysis – cell-based, P. falciparum Indochina, OD700, 18 h, primary screen (AID 1157). The following applies: P. falciparum Indochina infected erythrocytes, osmotic lysis OD700, 18 h; higher = more signal, called active from +8 up or from −8 down.
Assay [7] can be described thus: S6 kinase pathway phospho-S6 level changes – cell-based, A549, cytoblot, luminescence, serum-stimulated, primary screen (AID 1158).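 Note: serum-stimulated A549 lung adenocarcinoma cells; signal is phosphorylated S6 detected by cytoblot immunostaining with HRP secondary.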 The settings on record: 5 h, higher = more signal.
Assay [8] concerns the target NADPH oxidase 2 (Homo sapiens) (UniProt P04839). Briefly: compounds shifting NOX2 Amplex Red fluorescence – cell-based, HEK293-NOX2, PMA-stimulated, NOX inhibitor project, primary screen (AID 1159). Note: test concentration not given here. The following applies: 45 min, higher = more signal, called active from +8 up or from −8 down.
Assay [9] has as its target NADPH oxidase 4 (Homo sapiens) (UniProt Q9NPH5). Description: compounds shifting NOX4 Amplex Red fluorescence – cell-based, HEK293-NOX4, tetracycline-induced, NOX inhibitor project, primary screen (AID 1160). The settings on record: HEK293-NOX4, Amplex Red H2O2 fluorescence, 45 min; higher = more signal, called active from +8 up or from −8 down.
The target in assay [10] is NADPH oxidase 5 (Homo sapiens) (UniProt Q96PH1). Briefly: compounds shifting NOX5 Amplex Red fluorescence – cell-based, HEK293-NOX5, NOX inhibitor project, primary screen (AID 1161). The settings on record: HEK293-NOX5, ionomycin, 45 min, higher = more signal.
NADPH oxidase 5 (Homo sapiens), sequence (Q96PH1 whole entry, looked up): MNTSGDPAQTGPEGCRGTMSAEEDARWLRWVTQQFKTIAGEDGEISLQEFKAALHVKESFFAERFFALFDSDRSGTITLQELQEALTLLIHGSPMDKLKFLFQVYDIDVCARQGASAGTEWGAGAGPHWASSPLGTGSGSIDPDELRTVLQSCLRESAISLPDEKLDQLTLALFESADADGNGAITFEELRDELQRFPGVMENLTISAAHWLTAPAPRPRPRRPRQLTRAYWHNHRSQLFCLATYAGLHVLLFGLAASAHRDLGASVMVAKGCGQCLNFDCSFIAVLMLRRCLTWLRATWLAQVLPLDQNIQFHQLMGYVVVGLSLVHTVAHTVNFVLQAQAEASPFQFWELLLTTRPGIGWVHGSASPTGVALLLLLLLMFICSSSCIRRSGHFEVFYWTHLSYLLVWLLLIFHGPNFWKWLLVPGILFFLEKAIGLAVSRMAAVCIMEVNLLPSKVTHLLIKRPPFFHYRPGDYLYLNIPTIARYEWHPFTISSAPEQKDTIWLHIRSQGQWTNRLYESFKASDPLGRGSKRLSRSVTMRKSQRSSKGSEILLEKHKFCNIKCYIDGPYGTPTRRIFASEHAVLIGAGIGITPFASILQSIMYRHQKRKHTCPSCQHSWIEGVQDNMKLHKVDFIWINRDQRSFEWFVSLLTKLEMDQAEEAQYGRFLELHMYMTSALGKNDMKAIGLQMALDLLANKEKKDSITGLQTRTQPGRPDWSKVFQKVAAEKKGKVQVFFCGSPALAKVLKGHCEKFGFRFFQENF

NADPH oxidase 2 (Homo sapiens), sequence (P04839 whole entry, looked up): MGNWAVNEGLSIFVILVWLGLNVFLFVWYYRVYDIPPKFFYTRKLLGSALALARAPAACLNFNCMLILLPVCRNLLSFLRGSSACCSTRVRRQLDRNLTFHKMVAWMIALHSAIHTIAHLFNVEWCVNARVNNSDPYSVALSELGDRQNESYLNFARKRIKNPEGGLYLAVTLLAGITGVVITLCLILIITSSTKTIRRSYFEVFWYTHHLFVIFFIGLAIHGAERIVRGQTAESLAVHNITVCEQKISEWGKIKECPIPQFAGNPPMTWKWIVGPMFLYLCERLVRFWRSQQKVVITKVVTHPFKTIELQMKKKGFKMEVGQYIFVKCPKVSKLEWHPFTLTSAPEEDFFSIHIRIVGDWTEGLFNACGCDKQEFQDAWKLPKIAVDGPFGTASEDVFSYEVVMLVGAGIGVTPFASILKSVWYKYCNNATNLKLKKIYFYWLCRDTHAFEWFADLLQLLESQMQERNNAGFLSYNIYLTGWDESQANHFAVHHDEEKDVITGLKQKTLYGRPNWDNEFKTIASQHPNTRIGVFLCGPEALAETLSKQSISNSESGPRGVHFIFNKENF
NADPH oxidase 4 (Homo sapiens), sequence (Q9NPH5 whole entry, looked up): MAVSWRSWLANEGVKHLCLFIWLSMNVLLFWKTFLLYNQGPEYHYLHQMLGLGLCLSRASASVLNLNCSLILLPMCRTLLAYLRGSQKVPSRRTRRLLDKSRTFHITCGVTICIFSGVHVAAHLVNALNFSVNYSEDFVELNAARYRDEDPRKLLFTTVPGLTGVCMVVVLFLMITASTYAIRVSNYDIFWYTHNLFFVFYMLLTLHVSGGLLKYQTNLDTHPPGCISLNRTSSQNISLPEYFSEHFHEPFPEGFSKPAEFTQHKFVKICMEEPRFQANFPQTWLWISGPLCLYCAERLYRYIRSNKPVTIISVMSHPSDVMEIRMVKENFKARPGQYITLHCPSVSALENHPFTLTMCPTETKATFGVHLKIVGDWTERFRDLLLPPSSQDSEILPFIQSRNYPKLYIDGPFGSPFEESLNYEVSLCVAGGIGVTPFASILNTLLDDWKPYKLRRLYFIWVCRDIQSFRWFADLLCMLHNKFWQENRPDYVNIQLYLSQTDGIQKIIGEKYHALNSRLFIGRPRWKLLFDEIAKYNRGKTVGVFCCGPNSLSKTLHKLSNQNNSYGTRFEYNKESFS

Consider `CCCCNC(=O)c1ccc(C#C[Si](C(C)C)(C(C)C)C(C)C)c(OC(C)=O)c1`, for which the z-score in [1] was -0.52 (inactive); in assay [3], 0.964 (inactive); in assay [4], 0.272 (inactive); in assay [5], 0.551 (inactive); in assay [6] it was 0.158 (inactive); in [7], 0.152. Moreover, the figures for the z-score in assay [8], in assay [9] and in [10] were 1.26 (inactive), 0.355 (inactive) and 0.458, respectively. Moreover, the composite z-score in assay [2] is -0.0518.

With `CC(C)C(=C=CC[C@@H](O)c1cccc(OCCO)c1)C[C@@H](O)COCc1ccccc1`, the z-score in [1] was 1.74 (inactive); in assay [3] it was 12.8 (active); in [4] it was -0.6 (inactive); in assay [5] it was 1.76 (inactive); in assay [6] it was -2.05 (inactive); in [7] it was 3.5. For the same molecule, the values for the z-score in assay [8], in assay [9] and in assay [10] were -1.19 (inactive), -1.2 (inactive) and -2.4, respectively. The molecule further had a composite z-score in assay [2] of -0.504.

Consider `CC(C)C[C@@H]1NC(=O)[C@H]2C[C@@H](C(=O)NCCCCCN)[C@@H](c3cccc(OCCO)c3)N2C1=O`, for which the z-score in assay [1] was 1.25 (inactive); in assay [3], 3.07 (inactive); in assay [4], -0.328 (inactive); in assay [5] it was 2.27 (inactive); in assay [6], -2.15 (inactive); in assay [7] it was 2.13. In addition, the z-score was 1.33 (inactive) in assay [8], 0.993 (inactive) in assay [9] and 2.1 in [10]. Also, in assay [2], the composite z-score is -0.0172.

As for `COCCOC(=O)N1C(=O)[C@@]2(c3cc(C#CCNC(N)=O)ccc31)[C@H](c1ccc(OCCO)cc1)N1[C@H](c3ccccc3)[C@H](c3ccccc3)OC(=O)[C@H]1[C@@H]2C(=O)NC[C@H](O)c1ccccc1`, the z-score in assay [1] is 0.402 (inactive); in assay [3], 1.65 (inactive); in assay [4], 1.1 (inactive); in assay [5] it was 0.624 (inactive); in assay [6], 0.457 (inactive); in assay [7] it was -0.144. The z-score in assay [8] is 2.22 (inactive); in assay [9], 1.06 (inactive); in [10], -0.137. Further, in assay [2], the composite z-score was 0.119.

On to `COC(=O)[C@@]1(Cc2ccccc2CN=[N+]=[N-])N=C(c2ccc(OCCCO)cc2)O[C@H]1c1ccccc1`, for which the z-score is -0.571 (inactive) in assay [1]; 23.6 (active) in assay [3]; 19.8 (active) in [4]; 0.882 (inactive) in assay [5]; 3.64 (inactive) in assay [6]; 0.216 in [7]. Also, the z-score in assay [8] was -2.19 (inactive); in [9], -0.348 (inactive); in assay [10], -2.48. This molecule also registered a composite z-score in [2] of 0.105.

For `C=C[C@@H](C)[C@@H](OC(=O)Nc1ccc(SC)cc1)c1ccc(OCCO)cc1`, the z-score in assay [1] was -0.707 (inactive); in assay [3] it was 29.1 (active); in assay [4], 20.2 (active); in assay [5], 4.42 (inactive); in assay [6], 1.9 (inactive); in assay [7], 0.241. The z-score in [8] is -1.21 (inactive); in assay [9], -0.0499 (inactive); in assay [10] it was -0.431. For the same molecule, the composite z-score in [2] is -0.156.

`COCCOC(=O)N1C(=O)[C@@]2(c3ccccc31)[C@H](c1ccc(OCCO)cc1)N1[C@H](c3ccccc3)[C@H](c3ccccc3)OC(=O)[C@H]1[C@@H]2C(=O)N1CCCCCCC1`: the z-score in assay [1] was -0.906 (inactive); in assay [3], 22.8 (active); in [4] it was 7.62 (inactive); in [5], 0.586 (inactive); in assay [6] it was 1.64 (inactive); in [7], -0.0785. Further, the results for the z-score in assay [8], in assay [9] and in assay [10] were 0.918 (inactive), 0.901 (inactive) and 1.33, respectively. The molecule also returned a composite z-score in assay [2] of 2.77.

`COCC1C2CC[C@H]3C(OCc4ccc(OC)cc4)OC[C@]4(C)[C@H]3C2=C(CN4C(=O)OC(C)(C)C)[C@H](C)C1COC` (stereo not given in full): the z-score in assay [1] is -1.23 (inactive); in assay [3], 3.68 (inactive); in assay [4], -0.556 (inactive); in [5], 0.308 (inactive); in [6], -2.05 (inactive); in [7] it was 2.25. The figures for the z-score in [8], in [9] and in assay [10] were -1.53 (inactive), -1.89 (inactive) and -2.99, respectively. The composite z-score in [2] is -0.302.

Regarding `COc1ccc(CCNC(=O)[C@@]2(Cc3ccccc3I)c3ccccc3C(=O)N(Cc3ccccc3Cl)[C@H]2c2ccc(CO)cc2)cc1`, the z-score was -1.2 (inactive) in [1]; 4.53 (inactive) in [3]; 1.52 (inactive) in assay [4]; 1.55 (inactive) in assay [5]; 0.473 (inactive) in assay [6]; 0.0403 in assay [7]. Moreover, the z-score in assay [8] is 0.898 (inactive); in assay [9], 0.183 (inactive); in assay [10], 1.39. This molecule also registered a composite z-score in [2] of 0.893.

For `COC(=O)C1N=C(c2ccc(OCCCO)cc2)N(c2ccccc2)O1` (stereo not given), the z-score was 0.336 (inactive) in [1]; 24.9 (active) in [3]; 7.38 (inactive) in assay [4]; 1.02 (inactive) in [5]; 1.04 (inactive) in assay [6]; 0.417 in [7]. The z-score was 0.943 (inactive) in [8], 0.392 (inactive) in assay [9] and -0.0493 in assay [10]. Also, the composite z-score in assay [2] was determined as 0.103.

For `COc1cc(NN2C(C(O)c3ccc(I)cc3)C=CC3C(=O)N(c4ccccc4)C(=O)C32)cc(OC)c1OC` (stereo not given), the z-score is -0.877 (inactive) in [1]; 2.08 (inactive) in [3]; 0.477 (inactive) in assay [4]; 0.481 (inactive) in [5]; -0.497 (inactive) in [6]; 1.52 in assay [7]. Also, the z-score in assay [8] was -3.15 (inactive); in assay [9] it was -4.09 (inactive); in assay [10], -6.01. Besides, the composite z-score in [2] came out at 0.365.

For `C#C[C@@H](CC)O[Si](C#CCCCC#N)(C(C)C)C(C)C`, the z-score in [1] was 0.527 (inactive); in [3], 1.58 (inactive); in assay [4], 1.14 (inactive); in assay [5], 0.186 (inactive); in [6], 0.676 (inactive); in assay [7], -0.336. Moreover, the results for the z-score in assay [8], in assay [9] and in assay [10] were 1.03 (inactive), -0.222 (inactive) and 1.31, respectively. In assay [2], this molecule showed a composite z-score of -0.117.

Regarding `COCCOC(=O)N1C(=O)[C@@]2(c3cc(C#CC4=CCCCC4)ccc31)[C@H](C(=O)N1CCCCCCC1)[C@H]1C(=O)O[C@H](c3ccccc3)[C@H](c3ccccc3)N1[C@@H]2c1ccc(OCCO)cc1`, the z-score is -1.1 (inactive) in assay [1]; 4.58 (inactive) in assay [3]; 1.19 (inactive) in [4]; -0.26 (inactive) in [5]; 0.481 (inactive) in assay [6]; 0.118 in assay [7]. Further, the z-score in assay [8] is 0.983 (inactive); in [9], 0.567 (inactive); in [10], -0.934. This molecule had a composite z-score in [2] of 1.88.
